Rv3671c protease – inhibits the M. tuberculosis serine protease Rv3671c; P9WHR9; 0.048% of 320,000 active; inhibition, % at 5.96 µM; in the data active = inhibition above about 38%;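 note: extracellular domain of Rv3671c used as enzyme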
TcdB inh – inhibitors of Clostridioides difficile toxin B glycohydrolase; P18177; TcdB glycohydrolase enzymatic assay, plate reader; inhibition, % at 9.99 µM; 0.24% of 350,000 active; AID 652162; in the data active = inhibition above about 10%
Target sequence (P18177 whole entry, looked up): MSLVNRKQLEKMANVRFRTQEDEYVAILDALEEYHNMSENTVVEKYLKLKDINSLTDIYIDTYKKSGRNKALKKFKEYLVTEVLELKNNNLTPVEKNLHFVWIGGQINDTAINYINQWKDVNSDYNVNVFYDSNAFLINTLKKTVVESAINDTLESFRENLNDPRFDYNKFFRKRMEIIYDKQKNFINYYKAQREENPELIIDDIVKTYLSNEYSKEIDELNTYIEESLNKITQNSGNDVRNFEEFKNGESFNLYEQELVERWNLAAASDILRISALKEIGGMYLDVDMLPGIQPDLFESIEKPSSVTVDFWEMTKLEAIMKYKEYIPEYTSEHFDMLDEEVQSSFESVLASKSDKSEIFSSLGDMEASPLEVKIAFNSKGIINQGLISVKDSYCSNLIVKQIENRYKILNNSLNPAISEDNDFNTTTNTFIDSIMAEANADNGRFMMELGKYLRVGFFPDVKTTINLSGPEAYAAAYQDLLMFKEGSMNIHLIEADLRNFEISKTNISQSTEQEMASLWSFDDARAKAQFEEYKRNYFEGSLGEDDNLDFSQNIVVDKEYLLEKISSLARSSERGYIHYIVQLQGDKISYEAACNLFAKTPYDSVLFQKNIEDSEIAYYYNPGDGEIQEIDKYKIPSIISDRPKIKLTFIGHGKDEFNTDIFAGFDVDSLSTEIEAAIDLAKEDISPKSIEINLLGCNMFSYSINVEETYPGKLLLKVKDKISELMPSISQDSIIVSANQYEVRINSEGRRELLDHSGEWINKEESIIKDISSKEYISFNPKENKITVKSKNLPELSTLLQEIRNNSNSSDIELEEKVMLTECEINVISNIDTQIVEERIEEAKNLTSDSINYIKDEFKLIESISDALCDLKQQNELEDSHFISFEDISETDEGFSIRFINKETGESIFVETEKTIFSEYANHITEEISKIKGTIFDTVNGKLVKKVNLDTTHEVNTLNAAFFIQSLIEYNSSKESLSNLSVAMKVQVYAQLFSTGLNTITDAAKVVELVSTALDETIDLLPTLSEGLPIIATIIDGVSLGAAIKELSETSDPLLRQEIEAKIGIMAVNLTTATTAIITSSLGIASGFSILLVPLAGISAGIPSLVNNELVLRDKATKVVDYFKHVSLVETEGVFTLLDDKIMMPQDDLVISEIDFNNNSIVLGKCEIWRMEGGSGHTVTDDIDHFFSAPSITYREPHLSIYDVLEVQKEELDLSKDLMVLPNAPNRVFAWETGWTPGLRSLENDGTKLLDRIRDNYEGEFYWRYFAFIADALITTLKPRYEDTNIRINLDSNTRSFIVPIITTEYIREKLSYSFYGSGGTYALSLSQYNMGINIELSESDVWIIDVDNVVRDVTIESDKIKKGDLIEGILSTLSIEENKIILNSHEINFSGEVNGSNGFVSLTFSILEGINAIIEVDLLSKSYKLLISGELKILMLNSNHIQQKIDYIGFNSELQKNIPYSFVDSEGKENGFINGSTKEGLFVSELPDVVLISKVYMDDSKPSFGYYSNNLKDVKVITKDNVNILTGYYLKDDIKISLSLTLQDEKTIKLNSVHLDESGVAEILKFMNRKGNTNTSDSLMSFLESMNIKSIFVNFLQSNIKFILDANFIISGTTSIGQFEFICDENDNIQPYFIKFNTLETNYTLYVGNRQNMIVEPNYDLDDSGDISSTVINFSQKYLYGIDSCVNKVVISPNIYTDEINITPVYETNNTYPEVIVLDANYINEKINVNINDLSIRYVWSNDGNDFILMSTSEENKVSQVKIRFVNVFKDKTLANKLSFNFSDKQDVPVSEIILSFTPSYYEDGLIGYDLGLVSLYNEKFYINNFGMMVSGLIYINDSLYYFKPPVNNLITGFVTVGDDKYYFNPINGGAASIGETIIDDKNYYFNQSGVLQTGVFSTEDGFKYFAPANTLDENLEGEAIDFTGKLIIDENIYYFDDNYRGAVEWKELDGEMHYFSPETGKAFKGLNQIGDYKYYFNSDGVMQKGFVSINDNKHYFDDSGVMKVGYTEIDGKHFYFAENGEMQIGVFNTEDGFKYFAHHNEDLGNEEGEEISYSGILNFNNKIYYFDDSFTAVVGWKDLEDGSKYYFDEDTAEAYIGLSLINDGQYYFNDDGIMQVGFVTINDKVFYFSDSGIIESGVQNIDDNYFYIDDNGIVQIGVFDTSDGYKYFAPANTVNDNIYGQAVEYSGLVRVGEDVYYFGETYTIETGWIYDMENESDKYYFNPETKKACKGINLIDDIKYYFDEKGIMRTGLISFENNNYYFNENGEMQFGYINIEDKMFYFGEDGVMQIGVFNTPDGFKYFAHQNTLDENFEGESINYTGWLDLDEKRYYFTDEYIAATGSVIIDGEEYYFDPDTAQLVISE
FadD28 binding – inhibitors of Mycobacterium tuberculosis FadD28 bisubstrate binding. FadD28 bisubstrate probe binding, fluorescence polarization. inhibition, % at 12.5 µM. 0.22% of 360,000 active. AID 588549; in the data active = inhibition above about 8.5%, passing the limit was not always enough
UGM FP inh – inhibitors of M. tuberculosis UDP-galactopyranose mutase; P9WIQ1; purified UGM, fluorescence polarization probe displacement; inhibition, % at 10 µM; 0.06% of 320,000 active; AID 504406; in the data active = inhibition above about 10%, passing the limit was not always enough
RecA intein inh – inhibitors of M. tuberculosis RecA intein splicing; P9WHJ3; cell-free RecA intein splicing, fluorescence; inhibition, % (test concentration not listed); 0.75% of 290,000 active; in the data active = inhibition above about 30%
BioA inh-1 – inhibitors of Mycobacterium tuberculosis BioA enzyme; purified M. tuberculosis BioA enzyme, plate reader; 0.096% of 360,000 active; inhibition, % at 9.99 µM; in the data active = inhibition above about 40%
BioA inh-2 – blocks M. tuberculosis BioA aminotransferase. shares compounds with BioA inh-1. purified BioA enzyme, plate reader, dose response. max activity, %. 310 tested, under 10 active;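 note: top concentration of the dilution series was 10 µM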
HepG2 cytotox – cytotoxicity in HepG2 cells | shares compounds with BioA inh-1 | plate reader | max activity, % | 310 tested, under 10 active | AID 651898
NIH3T3 tox 5 – cytotoxicity in NIH3T3 cells | shares compounds with BioA inh-1 | 310 tested, under 10 active | activity change, negative = cytotoxicity, % at 26 µM | plate reader | AID 651900
Each line names hits and unclear results; the compound was inactive in the other large screens (follow-up assays come after a bar, where shown). Rows were chosen to be rich in hits. Some 0.97% of all compounds tested hit in one or more screens of this group. Unless noted, the rule behind the calls is not given here.

Cc1cccc(C2c3[nH]c4ccccc4c3CCN2C(=O)CN2CCOC2=O)n1 (stereo unspecified)	BioA inh-1 52 | BioA inh-2 inactive | HepG2 cytotox inactive | NIH3T3 tox 5 inactive
O=C(Nc1ccccc1Cl)c1c(F)c(F)c(F)c(F)c1F	none (no result: TcdB inh)
O=C(N[C@@H]1CC[C@H](CCn2cc(-c3cccnc3)nn2)O[C@@H]1CO)c1ccccc1F	BioA inh-1 60 (no result: Rv3671c protease, FadD28 binding, UGM FP inh, RecA intein inh) | BioA inh-2 inactive | HepG2 cytotox inactive | NIH3T3 tox 5 inactive
COc1ccc(NC(=O)CCCN2C(=O)/C(=C\c3ccco3)SC2=S)cc1	none (no result: TcdB inh)
COc1ccc(NC2CCCN(C(=O)c3ccc(C(C)=O)s3)C2)cc1 (stereo unspecified)	BioA inh-1 84 | BioA inh-2 inactive | HepG2 cytotox inactive | NIH3T3 tox 5 inactive
CC(=O)c1ccc(NC(=O)C2CC(=O)N(Cc3ccccc3)C2)cc1 (stereo unspecified)	BioA inh-1 74 (no result: TcdB inh) | BioA inh-2 inactive | HepG2 cytotox inactive | NIH3T3 tox 5 inactive
COCC(=O)N1CC[C@@H]2[C@@H](CO)N(C)c3ccc(-c4ccc(F)cc4)cc3[C@@H]21	BioA inh-1 61 (no result: Rv3671c protease, TcdB inh, FadD28 binding, UGM FP inh, RecA intein inh) | BioA inh-2 inactive | HepG2 cytotox inactive | NIH3T3 tox 5 inactive
Cc1c(C(N)=O)sc(N)c1C(=O)OC(C)C	BioA inh-1 92 (no result: TcdB inh, RecA intein inh) | BioA inh-2 inactive | HepG2 cytotox inactive | NIH3T3 tox 5 inactive
Cc1ccc(NC(=O)c2ccc(OC(=O)c3ccco3)cc2)cc1	none
COc1cc(-c2n[nH]c(=S)n2-c2cccc(C(F)(F)F)c2)cc(OC)c1OC	BioA inh-1 43 (no result: TcdB inh, UGM FP inh) | BioA inh-2 inactive | HepG2 cytotox inactive | NIH3T3 tox 5 inactive
O=C(Nc1ncc2c(n1)CC(c1cccc(Cl)c1)CC2=O)c1ccco1 (stereo unspecified)	BioA inh-1 61 | BioA inh-2 inactive | HepG2 cytotox inactive | NIH3T3 tox 5 inactive
O=c1cc(Nc2cccc(Br)c2)[nH]c(=O)[nH]1	none (no result: BioA inh-1)
O=C(O)CN1C(=O)/C(=C\c2cc(Br)ccc2OCc2ccc([N+](=O)[O-])cc2)SC1=S	BioA inh-1 62 | BioA inh-2 inactive | HepG2 cytotox inconclusive | NIH3T3 tox 5 inconclusive
COCCCNC1=C(C#N)C(=O)NC(c2cccc([N+](=O)[O-])c2)S1 (stereo unspecified)	none (no result: Rv3671c protease, UGM FP inh, RecA intein inh, BioA inh-1)
O=C(CCCCl)NC1=NN(c2ccccc2)C(=O)C1	none (no result: RecA intein inh, BioA inh-1)
C[C@H](CO)N1C[C@H](C)[C@H](CN(C)C(=O)Cc2ccccc2)OCCCC[C@H](C)Oc2ccc(NC(=O)C3CCCCC3)cc2C1=O	none (no result: Rv3671c protease, TcdB inh, FadD28 binding, UGM FP inh, RecA intein inh)
CN1c2ccc(-c3cccc(F)c3)cc2[C@H]2[C@H](CCN2C(=O)C2CC2)[C@H]1CO	BioA inh-1 41 (no result: Rv3671c protease, FadD28 binding, UGM FP inh, RecA intein inh) | BioA inh-2 inactive | HepG2 cytotox inactive | NIH3T3 tox 5 inactive
COc1ccc(NC(=O)c2cnc(C)cn2)cc1-n1cnnn1	BioA inh-1 51 (no result: TcdB inh) | BioA inh-2 inactive | HepG2 cytotox inactive | NIH3T3 tox 5 inactive
C[C@H](CO)N1C[C@H](C)[C@@H](CN(C)Cc2cncnc2)Oc2cc(C#C[C@@H](C)O)ccc2S1(=O)=O	none (no result: Rv3671c protease, TcdB inh, FadD28 binding, UGM FP inh, RecA intein inh)
C[C@H]1CN([C@@H](C)CO)C(=O)c2cccc(NS(=O)(=O)c3ccccc3)c2O[C@H]1CN(C)C(=O)Nc1ccc2c(c1)OCO2	none (no result: Rv3671c protease, FadD28 binding, UGM FP inh, RecA intein inh)
O=C(COc1ccc2ccc(=O)oc2c1)Nc1cccnc1	BioA inh-1 49 | BioA inh-2 inactive | HepG2 cytotox inactive | NIH3T3 tox 5 inactive
C/C=C/c1ccc2c(c1)O[C@@H](CN(C)C(=O)Cc1cccnc1)[C@H](C)CN([C@H](C)CO)S2(=O)=O	BioA inh-1 56 (no result: Rv3671c protease, FadD28 binding, UGM FP inh, RecA intein inh) | BioA inh-2 inactive | HepG2 cytotox inactive | NIH3T3 tox 5 inactive
CCC(=O)N1CC[C@@H]2[C@@H](CO)N(C)c3ccc(-c4cccc(F)c4)cc3[C@@H]21	BioA inh-1 68 (no result: Rv3671c protease, TcdB inh, FadD28 binding, UGM FP inh, RecA intein inh) | BioA inh-2 inactive | HepG2 cytotox inactive | NIH3T3 tox 5 inactive
CCOC(=O)c1sc(N)c(C(N)=O)c1C	none
